Values without a mark were called inactive. How the calls were made is not given here.

The record followed here is PubChem BioAssay AID540351 (The Scripps Research Institute Molecular Screening Center, 2011).

The subject of the assay is Potassium Channel [KATP]. Put plainly: selectivity profiling over binding targets, CYP450 – biochemical, Ricerca HitProfilingScreen, selectivity assay for S1P3 agonist project, profiling panel (AID 540351). As to conditions: Ricerca receptor/enzyme binding panel plus CYP450, at 30 µM, hits give high values.

On to `O=C(c1cc(C2CC2)on1)N(C1CCCCC1)C1CCCCC1`, for which the inhibition was 16%.

The term inhibition denotes how much of the control response was suppressed.
